{
  "source": "the supplement of paper PMC10037445",
  "key": {"[1]": {"test_system": "RAW-Dual", "experiment": "NF-kB SEAP reporter activity, fold change vs agonist alone; cytotoxicity flag (confluency mask): not cytotoxic; higher = enhanced NF-kB activity", "how_it_was_run": "(§1)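 RAW-Dual macrophages (50,000 cells/well in DMEM, 384-well plates) received 50 nL of library stock by pin tool, then a PRR agonist 1 h later, and were kept at 37 °C, 5% CO2. After 20 hours, supernatant was read for IRF by QuantiLuc luminescence and for NF-κB by QuantiBlue absorbance at 620 nm. Reporter activity is fold change over agonist-alone wells. Cytotoxic wells had IncuCyte confluency below 70% of agonist controls in both mask sets.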"}, "[2]": {"test_system": "RAW-Dual", "experiment": "NF-kB SEAP reporter activity, fold change vs agonist alone; higher = enhanced NF-kB activity", "how_it_was_run": "as §1"}, "[3]": {"test_system": "RAW-Dual", "experiment": "NF-kB SEAP reporter activity, fold change vs agonist alone; cytotoxicity flag (confluency mask): cytotoxic (confluency <70% of control); higher = enhanced NF-kB activity", "how_it_was_run": "as §1"}, "[4]": {"settings": "agonist: ODN 1826 (TLR9) 0.5 ug/mL"}, "[5]": {"settings": "agonist: Pam2CSK4 (TLR2/6) 0.1 ug/mL"}, "[6]": {"settings": "agonist: Pam3CSK4 (TLR2/1) 0.1 ug/mL"}, "[7]": {"settings": "library stock concentration (final ~1000-fold dilution): 10 mM, cytotoxicity flag (confluency mask): not cytotoxic, agonist: Imiquimod (TLR7) […]"}, "[8]": {"settings": "library stock concentration (final ~1000-fold dilution): 10 mM, cytotoxicity flag (confluency mask): not cytotoxic, agonist: MPLA (TLR4) […]"}},
  "note": "Whole data set: some 2,900 compounds, median “NF-kB SEAP reporter activity, fold change vs agonist alone” near 0.99, cut for the highest 2% near 2.6. Only a selection was taken, and the highest values are over-represented in it overall.",
  "data": [
    {"smiles": "CCCN(CCC)C(=O)C1=Cc2ccc(-c3ccc(C(=O)N4CCCC4)cc3)cc2N=C(N)C1", "note": "(library stock concentration (final ~1000-fold dilution): 1 mM)", "values": [
      {"measurement": "NF-kB SEAP reporter activity", "setting": "[1]; agonist: LPS (TLR4) 0.1 ug/mL", "value": 2.58},
      {"measurement": "NF-kB SEAP reporter activity", "setting": "[1]; [4]", "value": 1.07},
      {"measurement": "NF-kB SEAP reporter activity", "setting": "[1]; [5]", "value": 1.16},
      {"measurement": "NF-kB SEAP reporter activity", "setting": "[1]; [6]", "value": 1.26}
    ]},
    {"smiles": "CCOC(=O)C1=Cc2ccc(C(F)(F)C(F)(F)F)cc2N=C(N)C1", "note": "(library stock concentration (final ~1000-fold dilution): .1 mM)", "values": [
      {"measurement": "NF-kB SEAP reporter activity", "setting": "[1]; agonist: LPS (TLR4) 0.1 ug/mL", "value": 1.34},
      {"measurement": "NF-kB SEAP reporter activity", "setting": "[1]; [4]", "value": 1.25},
      {"measurement": "NF-kB SEAP reporter activity", "setting": "[1]; [5]", "value": 1.09},
      {"measurement": "NF-kB SEAP reporter activity", "setting": "[1]; [6]", "value": 1.17}
    ]},
    {"smiles": "CCOC(=O)C1=Cc2ccc(C(F)(F)C(F)(F)F)cc2N=C(N)C1", "values": [
      {"measurement": "NF-kB SEAP reporter activity", "setting": "[2]; library stock concentration (final ~1000-fold dilution): .1 mM, cytotoxicity flag (confluency mask): not cytotoxic, agonist: Imiquimod (TLR7) […]", "value": 0.718},
      {"measurement": "NF-kB SEAP reporter activity", "setting": "[2]; library stock concentration (final ~1000-fold dilution): .1 mM, cytotoxicity flag (confluency mask): not cytotoxic, agonist: MPLA (TLR4) […]", "value": 1.18}
    ]},
    {"smiles": "CCCN(CCC)C(=O)C1=Cc2ccc(-c3ccc(C(=O)N4CCCC4)cc3)cc2N=C(N)C1", "values": [
      {"measurement": "NF-kB SEAP reporter activity", "setting": "[2]; library stock concentration (final ~1000-fold dilution): 1 mM, cytotoxicity flag (confluency mask): not cytotoxic, agonist: Imiquimod (TLR7) […]", "value": 1.22},
      {"measurement": "NF-kB SEAP reporter activity", "setting": "[2]; library stock concentration (final ~1000-fold dilution): 1 mM, cytotoxicity flag (confluency mask): not cytotoxic, agonist: MPLA (TLR4) […]", "value": 1.82}
    ]},
    {"smiles": "Cl.Nc1ccn(C2OC(CO)C(O)C2O)c(=O)n1", "note": "(stereo not drawn) (library stock concentration (final ~1000-fold dilution): 10 mM)", "values": [
      {"measurement": "NF-kB SEAP reporter activity", "setting": "[1]; agonist: LPS (TLR4) 0.1 ug/mL", "value": 0.959},
      {"measurement": "NF-kB SEAP reporter activity", "setting": "[1]; [4]", "value": 1.65},
      {"measurement": "NF-kB SEAP reporter activity", "setting": "[1]; [5]", "value": 1.16},
      {"measurement": "NF-kB SEAP reporter activity", "setting": "[1]; [6]", "value": 1.35}
    ]},
    {"smiles": "Cl.Nc1ccn(C2OC(CO)C(O)C2O)c(=O)n1", "note": "(stereo not drawn)", "values": [
      {"measurement": "NF-kB SEAP reporter activity", "setting": "[2]; [7]", "value": 1.72},
      {"measurement": "NF-kB SEAP reporter activity", "setting": "[2]; [8]", "value": 1.42}
    ]},
    {"smiles": "C=C1CC[C@@H]2[C@](C)(CO)[C@H](O)CC[C@@]2(C)[C@@H]1/C=C/C1=CCOC1=O", "note": "(library stock concentration (final ~1000-fold dilution): 10 mM)", "values": [
      {"measurement": "NF-kB SEAP reporter activity", "setting": "[1]; agonist: LPS (TLR4) 0.1 ug/mL", "value": 0.755},
      {"measurement": "NF-kB SEAP reporter activity", "setting": "[1]; [4]", "value": 0.721},
      {"measurement": "NF-kB SEAP reporter activity", "setting": "[1]; [5]", "value": 0.5},
      {"measurement": "NF-kB SEAP reporter activity", "setting": "[1]; [6]", "value": 0.597}
    ]},
    {"smiles": "C=C1CC[C@@H]2[C@](C)(CO)[C@H](O)CC[C@@]2(C)[C@@H]1/C=C/C1=CCOC1=O", "values": [
      {"measurement": "NF-kB SEAP reporter activity", "setting": "[2]; [7]", "value": 0.706},
      {"measurement": "NF-kB SEAP reporter activity", "setting": "[2]; [8]", "value": 0.901}
    ]},
    {"smiles": "Cl.Cl.O=c1cc(CN2CCOCC2)occ1OCCCCCSc1ccnc2cc(C(F)(F)F)ccc12", "note": "(library stock concentration (final ~1000-fold dilution): 10 mM)", "values": [
      {"measurement": "NF-kB SEAP reporter activity", "setting": "[3]; agonist: LPS (TLR4) 0.1 ug/mL", "value": 0.81},
      {"measurement": "NF-kB SEAP reporter activity", "setting": "[3]; [4]", "value": 0.603},
      {"measurement": "NF-kB SEAP reporter activity", "setting": "[3]; [5]", "value": 0.59},
      {"measurement": "NF-kB SEAP reporter activity", "setting": "[3]; [6]", "value": 0.529}
    ]},
    {"smiles": "Cl.Cl.O=c1cc(CN2CCOCC2)occ1OCCCCCSc1ccnc2cc(C(F)(F)F)ccc12", "values": [
      {"measurement": "NF-kB SEAP reporter activity", "setting": "[2]; library stock concentration (final ~1000-fold dilution): 10 mM, cytotoxicity flag (confluency mask): cytotoxic (confluency <70% of control), agonist: Imiquimod (TLR7) […]", "value": 0.953},
      {"measurement": "NF-kB SEAP reporter activity", "setting": "[2]; library stock concentration (final ~1000-fold dilution): 10 mM, cytotoxicity flag (confluency mask): cytotoxic (confluency <70% of control), agonist: MPLA (TLR4) […]", "value": 0.895}
    ]},
    {"smiles": "Fc1ccc(CNc2ncnc3ccc(F)cc23)cc1", "note": "(library stock concentration (final ~1000-fold dilution): 10 mM)", "values": [
      {"measurement": "NF-kB SEAP reporter activity", "setting": "[1]; agonist: LPS (TLR4) 0.1 ug/mL", "value": 2.47},
      {"measurement": "NF-kB SEAP reporter activity", "setting": "[1]; [4]", "value": 1.19},
      {"measurement": "NF-kB SEAP reporter activity", "setting": "[1]; [5]", "value": 1.06},
      {"measurement": "NF-kB SEAP reporter activity", "setting": "[1]; [6]", "value": 1.25}
    ]},
    {"smiles": "Fc1ccc(CNc2ncnc3ccc(F)cc23)cc1", "values": [
      {"measurement": "NF-kB SEAP reporter activity", "setting": "[2]; [7]", "value": 0.988},
      {"measurement": "NF-kB SEAP reporter activity", "setting": "[2]; [8]", "value": 1.47}
    ]},
    {"smiles": "Nc1ncnc2[nH]nc(Nc3ccc(F)cc3)c12", "values": [
      {"measurement": "NF-kB SEAP reporter activity", "setting": "[2]; [7]", "value": 1.13},
      {"measurement": "NF-kB SEAP reporter activity", "setting": "[2]; [8]", "value": 2.6}
    ]},
    {"smiles": "Nc1ncnc2[nH]nc(Nc3ccc(F)cc3)c12", "note": "(library stock concentration (final ~1000-fold dilution): 10 mM)", "values": [
      {"measurement": "NF-kB SEAP reporter activity", "setting": "[1]; agonist: LPS (TLR4) 0.1 ug/mL", "value": 6.5},
      {"measurement": "NF-kB SEAP reporter activity", "setting": "[1]; [4]", "value": 1.43},
      {"measurement": "NF-kB SEAP reporter activity", "setting": "[1]; [5]", "value": 0.872},
      {"measurement": "NF-kB SEAP reporter activity", "setting": "[1]; [6]", "value": 1.26}
    ]},
    {"smiles": "COc1cc2c(cc1Cc1cccc(Cl)c1F)c(=O)c(C(=O)O)cn2C(CO)C(C)C", "note": "(stereo not drawn)", "values": [
      {"measurement": "NF-kB SEAP reporter activity", "setting": "[2]; [7]", "value": 1.06},
      {"measurement": "NF-kB SEAP reporter activity", "setting": "[2]; [8]", "value": 1.17}
    ]},
    {"smiles": "COc1cc2c(cc1Cc1cccc(Cl)c1F)c(=O)c(C(=O)O)cn2C(CO)C(C)C", "note": "(stereo not drawn) (library stock concentration (final ~1000-fold dilution): 10 mM)", "values": [
      {"measurement": "NF-kB SEAP reporter activity", "setting": "[1]; agonist: LPS (TLR4) 0.1 ug/mL", "value": 1.45},
      {"measurement": "NF-kB SEAP reporter activity", "setting": "[1]; [4]", "value": 1.08},
      {"measurement": "NF-kB SEAP reporter activity", "setting": "[1]; [5]", "value": 0.664},
      {"measurement": "NF-kB SEAP reporter activity", "setting": "[1]; [6]", "value": 0.625}
    ]}
  ]
}
